PubChem BioAssay (NCI)
Compounds without any hit were thinned out: in the full panel of roughly 83,000, 20% have a hit.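 Note: values are percent growth. 100 is the growth of untreated cells, values between 100 and 0 indicate rising inhibition; between -100 and 0 indicates cell death.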 The source made the active and inactive calls. How the source made its calls: active means growth percent below 10; inactive means the rest.

Experiments:
Assay in all cases: NCI-60 one-dose screen, 48 h (100 = growth as untreated, 0 = no growth, -100 = all killed)
Conditions in all cases: 10 µM unless noted
[1] = tested on: HCT-15 colon
[2] = tested on: HT29 colon
[3] = tested on: SNB-75 CNS
[4] = tested on: SNB-19 CNS
[5] = tested on: U251 CNS
[6] = tested on: PC-3 prostate
[7] = tested on: SK-MEL-5 melanoma
[8] = tested on: UACC-62 melanoma
[9] = tested on: SK-MEL-28 melanoma
[10] = tested on: SK-MEL-2 melanoma
[11] = tested on: EKVX NSCLC
[12] = tested on: UO-31 renal
[13] = tested on: TK-10 renal
[14] = tested on: ACHN renal
[15] = tested on: CAKI-1 renal
[16] = tested on: A498 renal
[17] = tested on: CCRF-CEM leukemia
[18] = tested on: MOLT-4 leukemia
[19] = tested on: SN12C renal
[20] = tested on: LOX IMVI melanoma

Measured: growth

CC(=O)c1c(C)[nH]c(-c2nc3ccc(N4CCN(C)CC4)cc3[nH]2)c1-c1ccc(OCC2CCOCC2)cc1
inactive: [4] 42.7% | [5] 48.2% | [6] 40.4% | [8] 20.4% | [9] 45.7% | [10] 53.3% | [11] 35.6% | [14] 19.2% | [15] 12.4% | [16] 30.8% | [17] 30.9% | [18] 47.5%
active: [1] 5.23% | [2] 8.59% | [3] -9.92% | [7] -1.59% | [12] 6.97% | [13] -5.8%

COC(=O)[C@]12CC[C@@H](C(/C=C/c3cccnc3)=N/O)[C@@H]1[C@H]1CC[C@@H]3[C@@]4(C)CC(=C/c5cccnc5)/C(=N/O)C(C)(C)[C@@H]4CC[C@@]3(C)[C@]1(C)CC2
active: [7] -21.5% | [18] 2.12%
inactive: [1] 23.4% | [2] 32.8% | [3] 22.8% | [4] 71.9% | [5] 52.9% | [6] 20.8% | [8] 15.7% | [9] 50.8% | [10] 46% | [11] 26% | [12] 19.5% | [13] 67.9% | [14] 42.9% | [15] 23.7% | [16] 92.5% | [17] 16.6%

CC(=O)N1N=C(c2ccc(C)cc2)CC1c1ccc(Oc2ccc(Br)cc2)cc1 (stereo unspecified)
inactive: [1] 80.4% | [2] 79% | [3] 73.7% | [4] 84.9% | [5] 75.3% | [6] 87% | [7] 91.7% | [8] 64.4% | [9] 105% | [10] 106% | [11] 83.1% | [19] 78.5% | [13] 71.1% | [14] 99.5% | [15] 74.6% | [17] 93.2% | [18] 71.3%

N#C/C(=C\c1ccc(-c2ccc(Cl)cc2)o1)c1nc(-c2ccco2)cs1
inactive: [1] 86.3% | [2] 102% | [3] 86.5% | [4] 93.4% | [5] 96.9% | [6] 92.8% | [7] 91.1% | [8] 79.7% | [9] 97.5% | [10] 102% | [11] 48.6% | [19] 92.8% | [13] 62.2% | [14] 101% | [15] 89.3% | [16] 108% | [17] 93.9% | [18] 97.5%

Cc1csc(Nc2nc(-c3cccc(Br)c3)nc(C(Cl)(Cl)Cl)n2)n1
inactive: [1] 59.3% | [2] 18.9% | [3] 52.5% | [4] 39.8% | [5] 35.8% | [6] 48.9% | [7] 91.1% | [8] 60.5% | [9] 47% | [10] 104% | [11] 22.8% | [19] 78.5% | [13] 49.9% | [15] 21.6% | [16] 31.5% | [17] 91.4% | [18] 80.7%
active: [14] 0.817%

O=[N+]([O-])c1cc(S(=O)(=O)c2ccc(F)c([N+](=O)[O-])c2)ccc1F
inactive: [1] 36.5% | [2] 97% | [3] 97.2% | [4] 106% | [5] 62.8% | [6] 107% | [7] 106% | [8] 105% | [9] 110% | [10] 112% | [11] 117% | [12] 86.1% | [13] 119% | [14] 97.1% | [15] 109% | [16] 107% | [17] 46.2% | [18] 23.2%

C#CCN=C[C@]12CC[C@@H](C(=C)C)[C@@H]1[C@H]1CC[C@@H]3[C@@]4(C)CCC(=O)C(C)(C)[C@@H]4CC[C@@]3(C)[C@]1(C)CC2
active: [12] -78.2%
inactive: [1] 53.2% | [2] 55.7% | [3] 120% | [4] 79% | [5] 62.1% | [6] 24.5% | [7] 25.3% | [8] 37.7% | [9] 81.6% | [10] 91.7% | [11] 68.3% | [19] 55.1% | [14] 75.7% | [15] 45% | [16] 91.9% | [17] 61.3% | [18] 42.6%

O=C(NC1=CC(=O)c2ccccc2C1=O)c1ccccc1
inactive: [1] 29.1% | [2] 71.2% | [3] 34% | [4] 36.3% | [5] 21.1% | [6] 16.6% | [8] 15% | [9] 52.3% | [19] 29.2% | [13] 53.3% | [15] 29.6% | [16] 53.3%
active: [7] 0.587% | [10] 0.417% | [11] 9.48% | [14] 2.6% | [17] 8.93% | [18] -16.9%

Cn1cc(-c2nc(-c3c[nH]c4ncccc34)cs2)c2cc(Br)ccc21
inactive: [1] 64.2% | [2] 70.5% | [3] 80.5% | [4] 108% | [5] 72.9% | [6] 76.7% | [7] 91.8% | [8] 80.5% | [9] 102% | [10] 77.6% | [11] 75.2% | [19] 87.1% | [13] 63.5% | [14] 58.7% | [15] 78% | [16] 68.4% | [18] 69.1%

O=C(/C=C\c1ccc2c(c1)OCO2)/C=C/c1ccc2c(c1)OCO2
inactive: [1] 11% | [2] 32.1% | [3] 75.7% | [4] 68.9% | [5] 19.4% | [6] 91.1% | [7] 84% | [8] 75.1% | [9] 105% | [10] 127% | [11] 82.4% | [12] 76.3% | [13] 96.1% | [14] 88.3% | [15] 89.2% | [16] 126% | [17] 31.4% | [18] 35.2%

CC(=O)O[C@H]1CC[C@@]2(C)C(=CC[C@@H]3[C@@H]2CC[C@]2(C)C(=O)N(O)C(=O)C[C@@H]32)C1
inactive: [1] 58.9% | [2] 89.2% | [3] 75.8% | [4] 95.5% | [5] 69.3% | [6] 75.7% | [7] 98.4% | [8] 100% | [9] 89.6% | [10] 80.4% | [11] 102% | [19] 97.2% | [12] 97.4% | [14] 89.3% | [15] 64.1% | [16] 92.7% | [17] 86% | [18] 79.5%

N#C/C(=C\c1ccc(-c2cccc(C(F)(F)F)c2)o1)c1nc(-c2ccco2)cs1
inactive: [1] 71.7% | [2] 99.8% | [3] 82.2% | [4] 93.8% | [5] 96.4% | [6] 90% | [7] 88.1% | [8] 78.1% | [9] 97.7% | [10] 103% | [11] 43% | [12] 62.8% | [13] 49.1% | [14] 87.2% | [15] 87.1% | [16] 104% | [17] 93.7% | [18] 93%

Fc1ccc(Nc2nc(Nc3ccc(-c4nc5ccccc5[nH]4)cc3)nc(N3CCCC3)n2)cc1
active: [1] -8.99% | [20] 3.18% | [17] 5.35%
inactive: [2] 36.1% | [3] 65.4% | [4] 103% | [5] 55.8% | [6] 33.8% | [7] 87% | [9] 47.7% | [10] 95.2% | [11] 71.9% | [19] 81.2% | [12] 68.1% | [13] 151% | [14] 73.1% | [15] 88% | [16] 75.3% | [18] 48.2%

Nc1nc2c3ccncc3cc(-c3cccc(Cl)c3)c2c2cnccc12
inactive: [1] 28.5% | [2] 33.2% | [3] 57% | [4] 51.4% | [5] 29.2% | [6] 20% | [7] 50.4% | [9] 53.1% | [10] 59.1% | [11] 62.2% | [19] 36.4% | [12] 29.7% | [13] 32.3% | [14] 26.6% | [15] 29.1% | [17] 20%
active: [20] -50.9% | [16] -12% | [18] 3.17%

C#CCC(C)(O)/C=C/C1=C(C)CCCC1(C)C (stereo unspecified)
inactive: [1] 107% | [2] 86.2% | [3] 87% | [4] 95.8% | [5] 86.1% | [6] 77.6% | [7] 98.4% | [20] 96.4% | [9] 101% | [10] 97.4% | [11] 95.8% | [19] 99.2% | [12] 91.3% | [13] 96.7% | [14] 97.3% | [15] 92.4% | [16] 91.3% | [17] 101% | [18] 101%
